Test systems include SR leukemia; RPMI-8226 leukemia; OVCAR-8 ovarian; OVCAR-4 ovarian; SK-OV-3 ovarian; IGROV1 ovarian; OVCAR-3 ovarian; NCI/ADR-RES ovarian; HS 578T breast; OVCAR-5 ovarian.
Common to all, as to experiment: NCI-60 one-dose screen, 48 h (100 = growth as untreated, 0 = no growth, -100 = all killed)
Settings in all cases: 10 µM unless noted

The panel holds about 83,000 compounds, 20% with a hit somewhere; the sample as a whole holds those more often.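 Method: cells in 96-well plates; compound added at one concentration; 48 h incubation; percent growth measured; values under 10 scored active.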 Values without a mark were called inactive. Active and inactive are the calls of the source.

As for `CC(=O)N1N=C(c2ccc(Nc3nc(NCCO)nc(NCCO)n3)cc2)CC1c1ccc(Cl)cc1` (configuration not stated), the growth in the experiment with SR leukemia is 142%; with RPMI-8226 leukemia it was 112%; with OVCAR-8 ovarian, 104%; in the experiment with OVCAR-4 ovarian, 104%; in the experiment with SK-OV-3 ovarian, 101%; with IGROV1 ovarian, 99.4%. Besides, the growth was 96.4% with OVCAR-3 ovarian and 99.8% in the experiment with NCI/ADR-RES ovarian.

Regarding `Nc1ccccc1C#Cc1ccccc1C#Cc1ccc(OCCCCCCOc2ccc(C#Cc3ccccc3C#Cc3ccccc3N)cc2)cc1`, the growth was 94.7% in the experiment with SR leukemia; 94% in the experiment with RPMI-8226 leukemia; 95.6% in the experiment on OVCAR-8 ovarian; 105% in the experiment on OVCAR-4 ovarian; 92.5% in the experiment on SK-OV-3 ovarian; -7.54% (active) with IGROV1 ovarian. For the same molecule, the results for the growth in the experiment with OVCAR-3 ovarian, in the experiment with HS 578T breast and with NCI/ADR-RES ovarian were 109%, 113% and 93%, respectively.

On to `CCCCNCCCN(CCCC)CCCNCCCC`, for which the growth in the experiment with SR leukemia is 108%; with RPMI-8226 leukemia it was 99.6%; with OVCAR-8 ovarian it was 96%; in the experiment with OVCAR-5 ovarian, 108%; in the experiment with SK-OV-3 ovarian, 100%; in the experiment on IGROV1 ovarian, 99.5%. The values for the growth with OVCAR-3 ovarian, in the experiment on HS 578T breast and in the experiment with NCI/ADR-RES ovarian were 107%, 80.2% and 99.9%, respectively.

Regarding `O=C(CC(C(=O)c1ccccc1)N1CCN(Cc2ccccc2)CC1)c1ccccc1` (configuration not stated), the growth in the experiment with SR leukemia was 57.2%; in the experiment on RPMI-8226 leukemia it was 28.7%; with OVCAR-8 ovarian it was 90.7%; in the experiment with OVCAR-4 ovarian, 86.5%; in the experiment on SK-OV-3 ovarian, 112%; in the experiment with IGROV1 ovarian it was 119%. For the same molecule, the results for the growth with OVCAR-3 ovarian, in the experiment with HS 578T breast and in the experiment on NCI/ADR-RES ovarian were 58.8%, 92.5% and 97.1%, respectively.

Turning to `CCSc1nc(-c2cccs2)n2nc(-c3ccco3)cc2n1`, the growth in the experiment with SR leukemia is 92.7%; in the experiment on RPMI-8226 leukemia, 53.9%; with OVCAR-8 ovarian it was 99.8%; in the experiment with OVCAR-4 ovarian it was 68.9%; with SK-OV-3 ovarian, 106%; in the experiment on IGROV1 ovarian, 87.5%. The growth in the experiment with OVCAR-3 ovarian was 112%; with HS 578T breast, 108%; in the experiment on NCI/ADR-RES ovarian, 103%.

Consider `NC(=N\N=C/Cc1ccccc1)/C(N)=N\N=C\Cc1ccccc1`, for which the growth with SR leukemia was 81.5%; in the experiment on RPMI-8226 leukemia, 101%; in the experiment with OVCAR-8 ovarian, 107%; in the experiment with OVCAR-4 ovarian, 100%; in the experiment with SK-OV-3 ovarian, 113%; in the experiment with IGROV1 ovarian, 119%. Besides, the figures for the growth in the experiment on OVCAR-3 ovarian, in the experiment on HS 578T breast and in the experiment with NCI/ADR-RES ovarian were 110%, 105% and 103%, respectively.

As for `O=C(/C=C(\Nc1ccccc1)c1ccccc1)c1cn(-c2ccc([N+](=O)[O-])cc2)nn1`, the growth in the experiment with SR leukemia was 69.4%; in the experiment with RPMI-8226 leukemia, 84%; with OVCAR-8 ovarian it was 53.5%; with OVCAR-4 ovarian it was 87.9%; in the experiment with SK-OV-3 ovarian, 106%; with OVCAR-3 ovarian, 112%. For the same molecule, the growth is 63% with HS 578T breast and 111% in the experiment with NCI/ADR-RES ovarian.

Regarding `COc1cc(-c2nc3nc4sc(C)c(C)c4c(=O)n3[nH]2)cc(OC)c1OC`, the growth is 30.7% with SR leukemia; 74.3% in the experiment on RPMI-8226 leukemia; 96.4% with OVCAR-5 ovarian; 93.5% in the experiment with OVCAR-4 ovarian; 92% in the experiment with SK-OV-3 ovarian; 66.6% with IGROV1 ovarian. For the same molecule, the growth in the experiment on OVCAR-3 ovarian was 93.1%; in the experiment with HS 578T breast, 87.7%; in the experiment on NCI/ADR-RES ovarian, 70.8%.

For `C/C=C(/C(=C/C)c1ccc(O)cc1)c1ccc(O)cc1`, the growth in the experiment with SR leukemia is 15.5%; in the experiment with RPMI-8226 leukemia it was 18.3%; with OVCAR-8 ovarian it was 48.3%; with OVCAR-4 ovarian, 58.6%; with SK-OV-3 ovarian, 10.7%; in the experiment with IGROV1 ovarian, 36.2%. Also, the growth in the experiment with OVCAR-3 ovarian is -1.49% (active); in the experiment with HS 578T breast it was 25.6%; with NCI/ADR-RES ovarian, 24.3%.

For `Cc1n(Cc2ccc3ccccc3c2)cc[n+]1Cc1ccc2ccccc2c1`, the growth was -3.72% (active) in the experiment on SR leukemia; 2.6% (active) in the experiment with RPMI-8226 leukemia; 3.06% (active) with OVCAR-8 ovarian; 9.29% (active) in the experiment with OVCAR-4 ovarian; 21% in the experiment on SK-OV-3 ovarian; -38.1% (active) in the experiment with IGROV1 ovarian. Also, the growth in the experiment on OVCAR-3 ovarian is -1.02% (active); in the experiment with NCI/ADR-RES ovarian, 92.7%.

Consider `OCc1n(Cc2ccc3ccccc3c2)cc[n+]1Cc1ccc2ccccc2c1`, for which the growth with SR leukemia is 15.9%; in the experiment with RPMI-8226 leukemia, 13.5%; with OVCAR-8 ovarian, 60.7%; in the experiment on OVCAR-4 ovarian, 23.9%; in the experiment on SK-OV-3 ovarian, 75.9%; in the experiment with IGROV1 ovarian it was 21.9%. Also, the growth in the experiment on OVCAR-3 ovarian was 39.9%; with HS 578T breast it was 66.1%; in the experiment with NCI/ADR-RES ovarian it was 103%.

Take `CC1CN(/N=C/c2ccc([N+](=O)[O-])o2)C(=N)O1` (configuration not stated): the growth in the experiment with SR leukemia was 107%; in the experiment with RPMI-8226 leukemia, 97.4%; with OVCAR-8 ovarian, 96.6%; in the experiment with OVCAR-4 ovarian, 101%; in the experiment on SK-OV-3 ovarian, 118%; with IGROV1 ovarian, 98.3%. Further, the growth was 105% in the experiment with OVCAR-3 ovarian, 105% in the experiment with HS 578T breast and 101% in the experiment with NCI/ADR-RES ovarian.

`Cc1ccc(C(NC(=O)c2ccccc2)c2ccc3cccnc3c2O)cc1` (configuration not stated): the growth in the experiment with SR leukemia is 11%; in the experiment with RPMI-8226 leukemia, 14.9%; in the experiment on OVCAR-5 ovarian it was 44.8%; in the experiment with OVCAR-4 ovarian, 19.8%; with SK-OV-3 ovarian, 19.3%; with IGROV1 ovarian, 17.1%. Besides, the growth with OVCAR-3 ovarian is 31.5%; in the experiment on HS 578T breast it was 69.5%; in the experiment on NCI/ADR-RES ovarian, 14%.

As to `Cc1ccc(-c2c3c(N)nc(-c4ccncc4)nc3nc3c2c(C)nn3-c2ccccc2)cc1`, the growth with SR leukemia was 3.61% (active); in the experiment with RPMI-8226 leukemia, 62.5%; with OVCAR-8 ovarian, 21.9%; in the experiment on OVCAR-5 ovarian it was 65%; in the experiment on SK-OV-3 ovarian, -22.1% (active); in the experiment on IGROV1 ovarian it was 71.7%. The results for the growth in the experiment on OVCAR-3 ovarian, in the experiment on HS 578T breast and with NCI/ADR-RES ovarian were 73.6%, 32.7% and 46.6%, respectively.

Consider `Oc1c(N=Nc2nn[nH]n2)ccc2ccccc12`, for which the growth with SR leukemia was 106%; with RPMI-8226 leukemia it was 89.3%; with OVCAR-8 ovarian it was 91%; in the experiment with OVCAR-5 ovarian it was 97.3%; in the experiment on SK-OV-3 ovarian, 97.7%; in the experiment with IGROV1 ovarian, 78.5%. The growth in the experiment on OVCAR-3 ovarian was 71.6%; in the experiment with HS 578T breast, 91%; in the experiment on NCI/ADR-RES ovarian, 96.2%.

Values taken from PubChem BioAssay (NCI).
